Source: PubChem (National Center for Advancing Translational Sciences (NCATS))
RORg inh = ROR gamma (mouse) transcription inhibition; Drosophila S2 Gal4-RORgamma UAS-luciferase reporter, 20 h; Potency, µM (highest dose often 53.6 µM), for the others: at the highest dose activity change, negative = inhibition, most hits filed as inhibitors; hit rate 5.4% among 310,000; AID 2551; also: nearly all actives have a fitted effect of over 60% in size
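Stably transfected Drosophila Schneider cells are the test system, with ROR gamma fused to Gal4 and luciferase under UAS control; luminescence is read after 20 hr of 700 uM copper sulfate induction at ambient temperature.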
Sfp inh = Sfp phosphopantetheinyl transferase inhibition; Q9F4F7; Potency, µM, for inactives: largest response in the series, negative = inhibition, usual class: inhibitors; hit rate 3.5% among 310,000; Biochemical Sfp PPTase activity, qHTS; AID 1490;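 also: the enzyme is Sfp with the accession as filed and its product quenches rhodamine fluorescence; 0% = enzyme reaction without inhibitor and -100% = no enzyme wells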
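Compounds were incubated with enzyme (final 15 nM) for 15 min at room temperature before substrate addition started the reaction. Fluorescence at 525 nm excitation, 598 nm emission was recorded immediately and after 30 minutes.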
ALDH1A1 inh = blocks purified human ALDH1A1 activity. P00352. Purified ALDH1A1, NADH fluorescence, propionaldehyde substrate. Potency, µM (doses to about 75.3 µM), without a hit: at the top dose activity, negative = inhibition, actives largely listed as inhibitors. hit rate 7.3% among 220,000. AID 1030; active = well fitted inhibition curve with a large enough effect, not every such curve was filed as active; inconclusive = small, poorly fitted or top-dose-only effect, or another doubt; inactive = no such curve, though single readings can be large or run the other way;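 also: plate controls were no enzyme wells and a reference inhibitor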
VP16 counter = inhibits Gal4-VP16 luciferase reporter, ROR gamma counter-screen. Drosophila S2 Gal4-VP16 UAS-luciferase, luminescence, 20 h. Potency, µM (top dose mostly 53.6 µM), for the others: top-dose activity, negative = inhibition, most hits filed as inhibitors. hit rate 3.5% among 310,000;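 also: Gal4-VP16 expression switched on by copper sulfate through the metallothionein promoter; nearly all actives have a fitted effect of over 50% in size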
PLK1 PBD inh = PLK1 (human) polo-box domain binding inhibition | Plk1 PBD binding of FITC phosphopeptide, fluorescence polarization | Potency, µM, without a hit: max response, negative = inhibition, hits mostly inhibitors | hit rate 2.8% among 360,000; also: series mostly up to about 57 µM; nearly all actives have a fitted effect of over 65% in size
Target sequence (P53350 whole entry, looked up, the tested form may be a part): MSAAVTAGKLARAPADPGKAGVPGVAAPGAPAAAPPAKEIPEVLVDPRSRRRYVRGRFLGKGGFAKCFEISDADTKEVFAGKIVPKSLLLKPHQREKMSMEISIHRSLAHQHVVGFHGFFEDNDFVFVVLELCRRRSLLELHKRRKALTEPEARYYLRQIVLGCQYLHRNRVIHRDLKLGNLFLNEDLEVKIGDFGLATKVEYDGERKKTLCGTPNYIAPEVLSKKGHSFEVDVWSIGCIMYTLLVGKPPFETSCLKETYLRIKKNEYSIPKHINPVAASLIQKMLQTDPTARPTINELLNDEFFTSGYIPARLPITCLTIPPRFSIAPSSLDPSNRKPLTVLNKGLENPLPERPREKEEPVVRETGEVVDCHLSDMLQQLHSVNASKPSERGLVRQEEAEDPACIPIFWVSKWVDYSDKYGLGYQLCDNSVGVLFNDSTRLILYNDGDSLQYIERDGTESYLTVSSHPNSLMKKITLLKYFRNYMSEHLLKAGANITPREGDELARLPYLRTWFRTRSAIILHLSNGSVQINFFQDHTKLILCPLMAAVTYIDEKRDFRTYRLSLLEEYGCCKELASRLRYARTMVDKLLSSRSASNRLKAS
* hit, by the source's call; ? = inconclusive; · = no result given; [ ] = remark or other dose. Compounds with a hit are over-represented: about 12% of the library has one in this group of screens. Unless noted, calls follow the shape of the dose curve; as a rule, active = well fitted curve in the direction sought with a large enough effect; inconclusive = small, poorly fitted or top-dose-only effect, or another doubt; inactive = no such curve, though single readings can be large; an effect the other way counts as inactive or inconclusive. Unless noted, % is scaled to controls: 0 for no effect and ±100 for the full control effect; potency is read from the fitted curve at half-maximal effect.

SMILES | RORg inh | Sfp inh | ALDH1A1 inh | VP16 counter | PLK1 PBD inh
CN(Cc1ccco1)c1ncncc1-c1ccc2c(c1)OCO2 | -16% | ? | 2% | -9% | ·
COC(=O)c1ccc(CSc2n[nH]c(=S)s2)o1 | -7% | -27% | 3.5µM* | 6% | ?
C[C@H]1CN([C@@H](C)CO)C(=O)CCCn2cc(nn2)CO[C@@H]1CN(C)C(=O)Nc1ccc2c(c1)OCCO2 | · | · | · | · | -27%
CCC(=O)Nc1cc2nn(-c3ccc(C)cc3)nc2cc1C | -28% | 17% | 11% | -21% | 1%
CC(C)C[C@@H](CO)NS(=O)(=O)c1c(F)cccc1F | · | · | · | · | -7%
CCC(C)n1c(/C=C/c2ccccc2)nc2ccccc21 (stereo not given) | 10µM* | 7% | ? | 13µM* | ?
COCCNC(=O)CN1CCCCCC1 | -1% | -10% | ? | 2% | -6%
COc1ccc(CCN(Cc2ccccn2)C(=S)Nc2ccc(C)cc2)cc1OC | ? | 4% | ? | -4% | -19%
CCCc1c(C)[nH]c2ccc(C(=O)O)cc2c1=S | 20% | 25µM* | · | -1% | 13µM*
Cn1nc(C(=O)OCC(=O)NCc2ccc(Cl)cc2Cl)c2ccccc2c1=O | · | · | · | · | -11%
Cc1cc(N2CCCCC2)nc(SCc2ccc(C#N)cc2)n1 | -35% | ? | 1.3µM* | ? | -5%
O=C(c1ccccc1)c1ccc(OCC(O)CNCc2ccc(Cl)cc2)cc1 (stereo not given) | -24% | 79µM* | · | -11% | 0%
Cc1ccc2nc(NC(=O)c3cc(-c4ccco4)nc4ccccc34)sc2c1 | 18µM* | -2% | ? | ? | -10%
Cc1cc(NC(=O)c2cc(-c3cccc(OCC(C)C)c3)nc3ccccc23)no1 | -42% | 6% | · | -12% | 1%
Cc1nnc(SCC(=O)N/N=C/c2cn(-c3ccccc3)nc2-c2ccccc2)n1-c1ccccc1 | ? | 10% | -13% | -3% | -27%
CN(Cc1cn(C)nc1-c1cccc(Cl)c1)Cc1nccn1C | -37% | -5% | · | -9% | -3%
CCOc1ccccc1NC(=O)C(=O)N/N=C/c1ccc([N+](=O)[O-])cc1 | -17% | 11% | 2% | -1% | -14%
N#Cc1c(-c2ccccc2)cc(C2CC2)nc1N | 35% | 8% | ? | -7% | 3%
Cc1ccccc1NC(=O)CCCN1C(=O)C2CC=CCC2C1=O (stereo not given) | 0% | 22% | · | 2% | -3%
CC(=O)c1c(C)n(CCO)c2ccc(O)cc12 | 2% | -3% | 1% | -1% | -3%
COc1ccccc1COn1c(=O)c(-c2ccco2)[n+]([O-])c2ccccc21 | -17% | 50µM* | 22µM* | 22% | ?
COC(=O)[C@@]12C[C@@H](CC(=O)N3CCN(C(=O)C4CC4)CC3)C(=O)N(Cc3ccccc3)C1=CCC(C)(C)C2 | · | · | · | · | -4%
O=C(CC1S/C(=N/N=C2CCCCCC2)NC1=O)Nc1ccc(Br)cc1F (stereo not given) | 2.2µM* | 18% | · | 5.6µM* | -6%
COc1cccc(C2=NNC(=NCc3ccccc3)SC2)c1 | 8.9µM* | -21% | ? | 5% | -24%
O=C(NCc1ccco1)C1CC(c2c(Cl)cccc2Cl)=NO1 (stereo not given) | 4% | 79µM* | -16% | -29% | -8%
SMILES | RORg inh | Sfp inh | ALDH1A1 inh | VP16 counter | PLK1 PBD inh
CCCC(=O)N1CCC1(C)C(=O)NS(=O)(=O)c1ccccc1Cl (stereo not given) | · | · | · | · | 4%
CCc1ccccc1 | -5% | · | -7% | 8% | ·
S=c1nc(-c2cccc(Cl)c2)[nH][nH]1 | 13µM* | ? | ? | ? | -26%
COc1ccccc1N1CCN(C(=O)C(=O)c2cccc([N+](=O)[O-])c2)CC1 | · | · | · | · | -6%
CC(=O)O[C@]1(C)N=NC2(CCCCC2)O1 | · | · | -1%[13.5 µM] | · | ·
COc1ccc(N/C(=C(/C(Cl)=C(Cl)Cl)[N+](=O)[O-])n2nnc3ccccc32)cc1 | 1% | ? | 16µM* | -2% | ·
COc1ccc(C(=O)OC/C(O)=C(\C#N)c2nc3ccccc3[nH]2)cc1S(=O)(=O)N1CCOCC1 | 13µM* | 13% | 12% | -10% | 1%
COc1ccc(NC(=S)Nc2ccc3snnc3c2)cc1 | -44% | -17% | ? | 9% | ?
COCCn1c(NC(=S)NC(=O)C2CC2)cc(=O)[nH]c1=O | ? | 22µM* | 0.63µM* | -7% | ?
CCCCNc1nc(C)nc2c1nc(-c1ccccc1)n2CC1CCCN1CC (stereo not given) | ? | 16% | ? | -1% | ·
Cc1ccc(C2=NN(C(=O)CSc3nc4ncc(Cl)cc4[nH]3)C(c3ccco3)C2)cc1 (stereo not given) | -20% | 45µM* | ? | -1% | -5%
O=C(NNC(=S)NC1CCCCC1)c1ccccc1O | 14µM* | 21% | -8% | -12% | -13%
c1ccc(CN=C2NN=C(c3cc4ccccc4o3)CS2)cc1 | ? | -7% | 28µM* | 20µM* | 2%
Cc1ccc(CSCc2ccc(C(=O)NC3CCCC3)o2)cc1 | ? | 2% | 22µM* | 7% | -8%
COc1ccc(C(=O)Nc2ccc(NC(=O)Cc3ccccc3)cn2)cc1 | -7% | -2% | · | 3% | 3%
c1ccc(OCc2nn3c(-c4ccncc4)nnc3s2)cc1 | -2% | -1% | 8% | -2% | 0%
CCC(=O)NC(=S)Nc1cccc(NC(=O)c2ccccc2Cl)c1 | 11µM* | -23% | ? | -25% | 27µM*
Cc1cccnc1N(C(=O)Nc1cccc(Cl)c1)C1=NCC(C)(C)S1 | 11µM* | -13% | 15% | -25% | -1%
COC(=O)c1c(C(=O)OC)c(-c2ccc(Cl)c(Cl)c2)n2c1CCC2 | 23% | -5% | ? | 0% | -7%
CCn1cc(S(=O)(=O)CC(=O)N2CCc3ccccc32)c2ccccc21 | ? | 0% | · | -2% | -4%
Cc1cc(O)c(/C=N/Nc2ccc(F)cc2)c(=O)o1 | -13% | 79µM* | ? | 9% | -20%
COc1ccc(Cc2[nH]n3c(=O)cc(C)nc3c2-c2ccccc2)cc1 | 11µM* | 6% | 3% | ? | -5%
O=C(NCCc1ccccc1)C1CCC(=O)N(Cc2ccc(Cl)cc2)C1 (stereo not given) | 10% | 9% | · | 1% | 0%
CCN(CC)C(=O)c1sc(N)c(C#N)c1C | ? | -17% | ? | -4% | 24µM*
Cc1nn(-c2cc(C)c3ccccc3n2)c2c1CCC2 | 2.2µM* | -4% | -10% | ? | 1%
